Experimental data as given in the supplement of paper PMC3334620.
The full ranking holds about 33,000 sequences; the median of “E-score (-0.5 to 0.5)” is about -0.041, and the highest 2% start at about 0.37. This excerpt belongs to a sample that is enriched for the highest values.

These sequences were tested against T1, Ecm22 (UniProt Q05958) (assay: PBM E-score (8-mer binding enrichment) (E-score (-0.5 to 0.5)); higher = stronger / more preferred TF binding). Conditions: protein concentration: 200 nM; construct: GST-full length.
T1 sequence: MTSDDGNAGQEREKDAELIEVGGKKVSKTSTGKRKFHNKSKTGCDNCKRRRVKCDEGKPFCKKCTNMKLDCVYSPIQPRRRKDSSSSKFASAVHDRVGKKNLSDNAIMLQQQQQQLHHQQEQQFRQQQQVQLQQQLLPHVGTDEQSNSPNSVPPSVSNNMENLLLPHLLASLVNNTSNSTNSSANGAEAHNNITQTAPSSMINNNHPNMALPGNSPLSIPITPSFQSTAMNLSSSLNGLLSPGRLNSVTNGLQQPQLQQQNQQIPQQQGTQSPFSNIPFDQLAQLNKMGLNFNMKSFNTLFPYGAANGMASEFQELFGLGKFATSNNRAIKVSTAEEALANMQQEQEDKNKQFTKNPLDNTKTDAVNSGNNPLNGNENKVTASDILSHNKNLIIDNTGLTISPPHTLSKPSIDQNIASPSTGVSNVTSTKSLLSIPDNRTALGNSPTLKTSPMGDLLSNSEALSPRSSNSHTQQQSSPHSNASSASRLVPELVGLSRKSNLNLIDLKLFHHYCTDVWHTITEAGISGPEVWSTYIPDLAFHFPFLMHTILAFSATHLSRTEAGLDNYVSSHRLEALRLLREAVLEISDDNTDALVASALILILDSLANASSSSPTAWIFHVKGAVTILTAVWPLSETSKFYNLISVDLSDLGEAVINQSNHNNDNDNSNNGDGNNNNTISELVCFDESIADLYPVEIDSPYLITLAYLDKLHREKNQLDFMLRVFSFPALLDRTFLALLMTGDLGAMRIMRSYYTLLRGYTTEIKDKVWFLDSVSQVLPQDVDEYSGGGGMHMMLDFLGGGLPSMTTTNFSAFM
Experimental: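 Universal 'all 10-mer' protein binding microarrays (Agilent AMADID 015681) probed with GST-tagged S. cerevisiae TFs (full-length or DBD) made by in vitro transcription/translation (PURExpress), about 100-200 nM. Bound TF was detected with fluorescent anti-GST. Each ungapped 8-mer (which stands for itself and its reverse complement) is scored by the PBM enrichment score (E-score), a modified Wilcoxon-Mann-Whitney statistic from -0.5 to +0.5, computed with the Universal PBM Analysis Suite. Scale: above 0.35 generally sequence-specific binding.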

In order of falling “PBM E-score” value:
1. GTAAACGA  0.485
2. ATAAACGA  0.484
3. CTCGTAAA  0.475
4. GTCGTAAA  0.473
5. TCGTACGA  0.469
6. AATATACG  0.461
7. TTCGTAAA  0.456
8. CTGAACGA  0.456
9. ATGAACGA  0.453
10. GATTCGTA  0.45
11. GCGTACGA  0.448
12. CATATACG  0.445
13. CCGTACGA  0.445
14. AATTCGTA  0.441
15. ACGTACGA  0.441
16. CATAAACG  0.437
17. ATCGTAAA  0.436
18. GTGAACGA  0.426
19. ACGACGTA  0.414
20. AATAAACG  0.41
21. ATAAACGG  0.408
22. CATTCGTA  0.407
23. CACCGTAC  0.4
24. ACGACGGG  0.393
25. ACGACGTC  0.393
26. GTTCCGTA  0.389
27. ACGACGGA  0.388
28. CTCCGTAC  0.386
29. ACGAACAT  0.386
30. ACGAACAA  0.38
31. ACGACGAG  0.38
32. CCGTACGG  0.378
33. AAAATACG  0.372
34. ACGACGTG  0.372
35. ACGACGGC  0.37
36. ACGACGAC  0.364
37. ATCCGTAC  0.363
38. ACGTACGG  0.362
39. CCGTACTA  0.341
40. TCCGTAAA  0.332
41. CCGTACGC  0.324
42. AAAAACGA  0.323
43. CCCGTAAA  0.32
44. CTTCCGTA  0.319
45. ACGAACAC  0.318
46. ATCGTAAG  0.308
47. ATTCCGTA  0.284
48. ACGAACAG  0.282
49. CACCGTAA  0.277
50. AACGGTTA  0.27
51. GCGACGTA  0.265
52. ATCGTAAT  0.263
53. ATGAACGG  0.262
54. TCCTACGA  0.26
55. ACGTACGT  0.245
56. GACCCGTA  0.24
57. ACGTACGC  0.239
58. TGCGTAAA  0.228
59. GATTCGCA  0.227
60. CCGACGTA  0.208
61. GCCTCGCA  0.205
62. CACGTTCC  0.201
63. GTGAACAA  0.198
64. ATAAACGC  0.192
65. GTAAACTA  0.188
66. CTCCGTAA  0.187
67. TCGCACGA  0.183
68. AACGGAGA  0.18
69. GCGTACGC  0.178
70. GCGCGACC  0.173
71. GATTCGGA  0.171
72. CCGACGAG  0.165
73. GGCGTAAA  0.159
74. GACGTAAA  0.154
75. GCGTACTA  0.152
76. GGTTTATA  0.152
77. AGTTTATA  0.15
78. GCGAACAA  0.148
79. ACCTTCGC  0.143
80. CCGACGTC  0.138
81. AAAAACGG  0.13
82. CCGACGGC  0.129
83. CCGAACAA  0.127
84. GCGACGGA  0.124
85. ATGAACGC  0.118
86. CATTCGTC  0.112
87. ACAACCGC  0.111
88. GAAGTCGC  0.108
89. CACGTAAA  0.106
90. AATATACA  0.104
91. CACCGTAG  0.0943
92. CCGACGGA  0.0916
93. AGTTTATC  0.0904
94. CATTGTCG  0.0896
95. ACATCTAT  0.0869
96. CATTCGCA  0.0842
97. CGCGGCTA  0.0813
98. AATTCGTC  0.0772
99. GTGAACTA  0.0738
100. CTCTTAAC  0.0664
101. AAAATACC  0.0602
102. ACTCCGGC  0.0584
103. TAGATAAA  0.057
104. GTAAACCA  0.0466
105. CTCCGTTA  0.0433
106. TAGCTGAA  0.0371
107. CATATACA  0.0321
108. AATAAACA  0.0258
109. CTGAACGC  0.023
110. ATAAACTG  0.0158
111. GGAGTTGA  0.0109
112. AAGACGTC  0.00719
113. ACCCCGGT  0.00636
114. CGCCAGAC  0.00345
115. AGTAGGCC  0.00266
116. AGGCAACT  -0.02
117. CATAAACA  -0.0236
118. AAAATACA  -0.0245
119. AATATACT  -0.0273
120. AATTCGTG  -0.036
121. AAGGGCCC  -0.0372
122. ATCCGTGC  -0.0378
123. GCATTTAC  -0.0379
124. CATAAACC  -0.0464
125. CTGCGAAG  -0.0466
126. AATAAACT  -0.0489
127. CGGCACTA  -0.0606
128. ACAGAAGC  -0.0614
129. AGAGAAGC  -0.0688
130. GAATTGTC  -0.0741
131. GAGGTTGA  -0.0744
132. GGCGCCCA  -0.0786
133. AAGTGCAA  -0.0854
134. ACATGCCC  -0.0896
135. CATATACC  -0.0901
136. AAAAAGGG  -0.092
137. CTGAACTA  -0.092
138. TCGCCCGA  -0.102
139. ACTTCGAG  -0.105
140. CCAGGGCA  -0.108
141. AGCCTTAC  -0.108
142. ATGCACCA  -0.108
143. AAAAACTG  -0.116
144. ATCTGCAC  -0.117
145. CATCAGCC  -0.121
146. TCCGCCAA  -0.121
147. ATCGGGCA  -0.122
148. ATGACGGG  -0.125
149. GATCCACA  -0.13
150. AGAACCCA  -0.131
151. GGTAACAC  -0.135
152. GCCTGAAA  -0.139
153. AGGACGGG  -0.147
154. CTTCGGCC  -0.151
155. GGCTCCTA  -0.159
156. ATGACGTG  -0.166
157. ATCCTACC  -0.186
158. AGGACGTG  -0.194
159. CTCTAGAA  -0.201
160. AGGTCAGA  -0.204
161. CATCCCCC  -0.207
162. GTCTACCA  -0.215
163. CCCTACGG  -0.215
164. GGCCGACC  -0.224
165. AGAGCGGC  -0.228
166. GACGTCTA  -0.23
167. ATGACGGC  -0.236
168. CTCCACAG  -0.248
169. ACCCCCCT  -0.25
170. TGAGGTAA  -0.264
171. CAGGACGA  -0.283
172. ATTTCTGA  -0.286
173. CTAGCGGC  -0.29
174. CTAGGGAC  -0.323
